These results are taken from PubChem BioAssay AID449762 (Southern Research Specialized Biocontainment Screening …, 2010).

In all, about 330,000 compounds went through this assay and about 1,900 (0.58%) were called active. Inconclusive results (about 4%) are left out. A selection follows. Measured potencies and affinities stand elsewhere. Values without a mark were called inactive. Cut-off read from the data, not from the text of the source: inconclusive = inhibition above about 70% without an active follow-up result; inactive = below that.

The nature of the experiment: M. tuberculosis growth inhibition, HTS (AID 449762).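 Note: bacterial growth assessed after seven days of incubation.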 The settings on record: M. tuberculosis H37Rv growth inhibition, 7H9 media; at 25 µM; stronger effect = higher value.
On to `O=C(NCCc1ccccc1)C(=O)NN=C1CCCC1`, for which the inhibition was -3.67%.

Turning to `CC1CCCC/C1=N\NC(=S)Nc1ccccc1` (stereo not given), the inhibition is 0.51%.

Consider `Cc1ccc(NC(=S)N/N=C2\CCCCC2C)cc1` (stereo not given), for which the inhibition was 5.06%.

As for `S=C(Nc1ccccc1)NC1CCN(Cc2ccccc2)CC1`, the inhibition was -9.83%.

For `S=C(NC1CCCCC1)N1CCN(Cc2ccccc2)CC1`, the inhibition is -15.7%.

In the case of `O=C(CC(=O)NN=C1CCCC1)NCCc1ccccc1`, the inhibition is 4.48%.

With `Cc1cccc(C)c1NC(=S)NCCc1ccccn1`, the inhibition is 3.14%.

Take `CC1(C)C[C@H](O)[C@@]23C[C@@H](OC2=O)[C@]2(C)C(=CCC4[C@@]5(C)CC[C@H](O)C(C)(C)C5CC[C@]42C)[C@@H]3C1` (stereo not given in full): the inhibition was 3.65%.

Turning to `CCOC(=O)c1cc(CC)sc1NC(=O)COC(=O)C1CCC1`, the inhibition is -15.8%.

Consider `Cc1cccc(C)c1NC(=O)CN1N=NC2C(=O)N(c3cccc(Cl)c3)C(=O)C21` (stereo not given), for which the inhibition is 2.55%.

`CN(C)S(=O)(=O)c1cccc(NC(=O)CSc2nc3ccccc3[nH]2)c1`: the inhibition is -2.08%.

Turning to `O=C(Nc1nnc(C2CC2)s1)c1cncc(Br)c1`, the inhibition is 5.39%.

As to `COc1ccc(CNC(=O)C(=O)NCCC2CCCCN2S(=O)(=O)c2cccs2)cc1` (stereo not given), the inhibition is 5.17%.

Regarding `COc1ccc(CCNC(=O)C(=O)NCC2OCCN2S(=O)(=O)c2ccc(C)cc2)cc1OC` (stereo not given), the inhibition was -6.63%.

In the case of `Cc1ccc(NC(=O)N2CCCC2C(=O)NCC2CCCCC2)cc1` (stereo not given), the inhibition is 5.67%.

`Cc1cc(C(=O)N/N=C/c2ccc(-c3ccc(C)c(Cl)c3)o2)n[nH]1`: the inhibition was 42.8%.

Take `Clc1ccc(Cl)c(-c2ccc(/C=N/c3ncn[nH]3)o2)c1`: the inhibition was 8.33%.

As for `Cc1ccc(/C=N/n2c(COc3ccccc3)n[nH]c2=S)cc1`, the inhibition is 6.13%.

On to `Cc1ccc(NC(=O)COC(=O)Cc2c[nH]c3ccccc23)cc1C`, for which the inhibition is -4.13%.

With `O=C(COC(=O)CCc1c[nH]c2ccccc12)Nc1ccc([N+](=O)[O-])cc1`, the inhibition was 2.33%.

On to `COc1cc(/C=C/C(=O)OCC(=O)NCCC2=CCCCC2)cc(OC)c1OC`, for which the inhibition was 2.02%.

For `Cc1ccccc1NS(=O)(=O)c1ccc(C(=O)N2CCN(c3ccccc3O)CC2)cc1`, the inhibition was 4.31%.

Turning to `Cc1cccc(NS(=O)(=O)c2ccc(C(=O)N3CCCC3)cc2)c1C`, the inhibition is -8.71%.

`OC(COCc1ccc(Cl)cc1)CN1CCCCC1` (stereo not given): the inhibition is 1.29%.

In the case of `C=CCNC(=O)/C(C#N)=C\c1cc(Cl)c(OCC)c(OC)c1`, the inhibition was 7.41%.

In the case of `COc1cccc(CN(C)C(=O)CSCC(=O)Nc2cccc(C)c2)c1OC`, the inhibition is -5.41%.

In the case of `CC(C)C(=O)N=c1sc2cc(F)cc(F)c2n1C`, the inhibition is -9.4%.

For `O=C(NCc1cccs1)c1cccc(Nc2nc3ccc(Br)cc3[nH]2)c1`, the inhibition is -11%.

On to `O=C(NCC1CC1)c1ccc(Nc2nc3ccc(Br)cc3[nH]2)cc1`, for which the inhibition was -0.43%.

As to `CC(=O)Oc1ccc(-c2cccc(C(=O)NCCO)c2)cc1`, the inhibition was -0.93%.

In the case of `O=S(=O)(NC1CCCCC1Nc1ccccc1)c1ccccc1` (stereo not given), the inhibition is -7.27%.

`O=C(CN(c1ccc(F)cc1)S(=O)(=O)c1ccc2c(c1)OCCO2)N1CCOCC1`: the inhibition was 1.58%.

Turning to `CCCCCC(=O)NCc1c(C(F)(F)F)nn(C)c1N1CCOCC1`, the inhibition was -1.96%.

As for `O=C(C[N+]12CCN(CC1)CC2)NCCc1ccc(Cl)cc1Cl`, the inhibition is -3.14%.

Take `O=C(CN1CCNC(=O)C1)NCCc1ccc(Cl)cc1Cl`: the inhibition was -0.1%.

As to `COc1ccc(OC)c(NC(=O)c2cccnc2Sc2cc(C)ccc2C)c1`, the inhibition is 8.29%.

As to `CC(C)(C)c1ccccc1OCCOCCNCc1ccccc1`, the inhibition is 2.6%.

Take `Cc1ccc(S(=O)(=O)n2ccc3c(OCCOCCSCC(NC(=O)OC(C)(C)C)C(=O)O)cccc32)cc1` (stereo not given): the inhibition was 0.6%.

Regarding `O=C(CSc1nc2ccccc2[nH]1)Nc1ccc2[nH]c(=O)[nH]c2c1`, the inhibition is 8.79%.

For `CC(=O)Nc1ccc(NC(=O)CSc2ncnc3sc(C)c(C)c23)cc1`, the inhibition is -0.3%.

For `CNc1nc(-c2ccc3c(c2)CCN3C(=O)c2ccccc2F)c(C)s1`, the inhibition was 9.7%.

`O=C1/C(=C/c2ccccn2)SC(=S)N1NS(=O)(=O)c1ccccc1`: the inhibition was 5.72%.

Turning to `CCC(=O)NCCCCCCCCCNC(=O)CC`, the inhibition is -4.93%.

Take `CCC(=O)NCCCCCCNC(=O)CC`: the inhibition was 0.18%.

Turning to `C=CCn1c(SCC(=O)Nc2ccccc2F)nnc1C(C)NC(=O)c1ccccc1F` (stereo not given), the inhibition was -12.4%.

`Cc1ccc(-c2c(C)n([O-])c3c([n+]2=O)CCCCC3)cc1`: the inhibition was -3.38%.

Consider `CC(C)C[C@H](NC(=O)OC(C)(C)C)c1nnc(SCc2ccccc2)o1`, for which the inhibition is -3.57%.

On to `CCCCSc1nnc([C@H](CC(C)C)NC(=O)OC(C)(C)C)o1`, for which the inhibition was -2.58%.

For `COc1ccc(C)cc1S(=O)(=O)NCc1cccs1`, the inhibition is 1.39%.

Regarding `O=C(NCCc1ccc(Cl)cc1)c1ccc(OCC2CCCO2)cc1` (stereo not given), the inhibition is 5.17%.

In the case of `O=C(NC1CCCCC1)N1CCN(Cc2nc3ccccc3c(=O)[nH]2)CC1`, the inhibition was -4.69%.

With `CC(=O)Nc1ccc(NC(=S)NC(=O)C2CCCC2)cc1`, the inhibition was -8.34%.

For the compound `COc1ccc(NC(=S)NC(=O)C2CCC2)cc1`, the inhibition is -0.22%.

Consider `Cn1nc(C(F)(F)F)c(C(=O)Nc2ccc(F)cc2F)c1Sc1ccc(Cl)cc1`, for which the inhibition is -9.99%.

With `COc1ccc(-c2ccc3oc(-c4ccsc4)cc(=O)c3c2)cc1F`, the inhibition was -0.47%.

For `COc1cc(-c2ccc3oc(-c4ccsc4)cc3c2)cc(OC)c1OC`, the inhibition was 0.64%.

As to `O=C1c2ccccc2C(=O)N1CCc1csc(-c2cccc(F)c2)n1`, the inhibition is 3.85%.

With `COC(=O)CC1C(=O)NCCN1C(=O)c1ccccc1` (stereo not given), the inhibition is -6.14%.

As for `Brc1ccc2nc(N3CCN(c4ccccc4)CC3)sc2c1`, the inhibition is -4.96%.

Turning to `Brc1cccc2sc(N3CCCC3)nc12`, the inhibition was 6.95%.

As for `COc1ccc(C(=O)Nc2ccccc2C(=O)NCCN2CCOCC2)cc1OC`, the inhibition is 4.9%.

Take `O=C(COC(=O)c1ccc2c(c1)OCCO2)Nc1cccc(S(=O)(=O)N2CCOCC2)c1`: the inhibition is 9.61%.

`COc1ccccc1C(=O)NCc1ccccc1`: the inhibition is 10.8%.

Take `C/C(=N\NC(=S)NCc1ccccc1)c1ccc(Br)cc1`: the inhibition was 6.33%.

Turning to `COCCNC(=S)N/N=C(\C)c1ccccc1OC`, the inhibition is -6.36%.

On to `COc1ccccc1C(=O)NNC(=O)CCC(=O)NCc1ccccc1`, for which the inhibition is -3.02%.

With `CSc1ccccc1NC(=O)Nc1cccc(F)c1`, the inhibition was 1.3%.

As for `CC(C)(C)N(Cc1ccccc1)C(=O)COC(=O)CNC(=O)c1ccco1`, the inhibition was 5.79%.

As for `CC(C)C(NC(=O)c1cccs1)C(=O)NC1=NCCS1` (stereo not given), the inhibition is -3.72%.

`COc1cc(OC)cc(C(=O)N[C@H](C(=O)Nc2nc3ccc(S(C)(=O)=O)cc3s2)C(C)C)c1`: the inhibition is 10.5%.

Regarding `CCOC(=O)c1sc(NC(=O)c2cc3ccccc3o2)nc1C`, the inhibition was 3.64%.

For the compound `CCOC(=O)c1csc(NC(=O)c2cc(=O)c3ccccc3o2)n1`, the inhibition was -0.69%.

For the compound `COc1cccc(/C=N/Nc2nc(N3CCCC3)nc(N3CCCC3)n2)c1O`, the inhibition was 3.67%.

As for `COc1cc(/C=N/Nc2nc(Nc3ccccc3)nc(-n3nc(C)cc3C)n2)cc(OC)c1OC`, the inhibition is 10.6%.

For the compound `COc1ccc(NC(=S)N2CCC(N(C)CCN3CCOCC3)CC2)cc1`, the inhibition was 2.62%.

Take `COc1ccccc1C(=O)NCCC(=O)N1CCN(c2ccccc2O)CC1`: the inhibition is 1.15%.

For the compound `COc1ccc(-c2csc3nc(-c4ccccc4F)oc(=O)c23)cc1`, the inhibition was -1.39%.

Take `COc1ccc(-c2nc3scc(-c4ccc(OC)c(OC)c4)c3c(=O)o2)cc1`: the inhibition is 11.9%.

For the compound `CCOc1ccccc1N1CCN(c2ncnc3scc(-c4ccc(OC)cc4)c23)CC1`, the inhibition is -0.51%.

`COc1ccc(-c2csc3ncnc(N4CCN(c5ccccc5Cl)CC4)c23)cc1`: the inhibition is 50.3%.

For `CCN(CC)c1ccc(C2C(C(C)=O)C(=O)CC(C)(O)C2C(C)=O)cc1` (stereo not given), the inhibition is -4.35%.

With `C1CN(c2nc3nonc3nc2N2C[C@H]3CC[C@H]2C3)CCS1`, the inhibition was -11%.

In the case of `CCNC(=S)N(CCc1c(C)[nH]c2ccccc12)Cc1cccnc1`, the inhibition is -3.56%.

In the case of `CN1CCN(C(=O)CCN2C(=O)/C(=C\c3ccccc3F)SC2=S)CC1`, the inhibition was -5.52%.

Consider `COc1ccc(C#Cc2c(-c3ccccc3)n(C)c3ccccc23)cc1`, for which the inhibition was 6.76%.

In the case of `COc1ccc(-c2c(C#Cc3ccsc3)c3cc(Br)ccc3n2C)cc1`, the inhibition was 8.44%.

For `COc1cc(CNCc2ccccc2)cc(Cl)c1OC`, the inhibition was -0.38%.

`COc1cc(CNCCO)cc(Cl)c1OCc1ccccc1Cl`: the inhibition was 1.99%.

On to `CCN(C(=O)c1cnc2scc(C)n2c1=O)c1ccccc1C`, for which the inhibition is -2.4%.

With `COc1ccc(NC(=O)CC(Cc2ccc(Cl)cc2)C(=O)O)cc1` (stereo not given), the inhibition was 1.62%.

Take `Cc1cccc(C)c1NC(=O)CN(C)C(=O)c1ccccc1Cc1ccccc1`: the inhibition was 2.81%.

Consider `Cc1cc(C)n2nc(SCC(=O)NC(=O)c3ccccc3Cl)nc2n1`, for which the inhibition was 1.71%.

As for `Cc1nn(-c2ccccc2)c2[nH]c(=O)c(CNCc3ccc4c(c3)OCO4)cc12`, the inhibition is -4.36%.

With `CC(C)(C)c1nn(-c2ccccc2)c2[nH]c(=O)c(CNc3ccc4c(c3)OCCO4)cc12`, the inhibition was 52.8%.

`Cc1ccccc1NC(=O)C1CCN(S(=O)(=O)c2cccc3nonc23)CC1`: the inhibition is 4.17%.
